# OPRM1-OPRD1 inv – inverse agonist of human OPRM1-OPRD1 heterodimerization; P35372+P41143; cell-based MOR-DOR heterodimer luminescence, inverse agonism; inhibition, % at 9.3 µM; 0.21% of 340,000 active; AID 504357; in the data active means inhibition above about 22%, passing the limit was not always enough;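 further: 0% = cells with DMSO and 100% = wells without cells with DMSO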
# OPRM1-OPRD1 ag – OPRM1-OPRD1 heterodimerization agonism; P35372+P41143; cells, luminescence; activation, % at 9.3 µM; 0.3% of 340,000 active; AID 504326; in the data active means activation above about 18%;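 further: 0% = vehicle-treated cells and 100% = reference agonist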
# HTR5A inv ag – HTR5A inverse agonism, opioid heterodimer counter-screen | P47898 | HTR5A cell line, luminescence | inhibition, % at 9.3 µM | 0.083% of 340,000 active | AID 504634; in the data active means inhibition mostly above about 23%, no sharp cut-off; inactive means mostly below about 18%;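 further: 0% = cells with DMSO and 100% = no-cell wells with DMSO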
# HTR5A ag – HTR5A agonism, opioid heterodimer counter-screen | HTR5A agonist assay, luminescence, cell-based | activation, % at 9.3 µM | 0.61% of 340,000 active; in the data active means activation mostly above about 9.5%, no sharp cut-off; inactive means mostly below about 7.6%;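 further: 0% = cells with vehicle only and 100% = reference agonist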
# * marks the source's active call; other numbers are inactive results. The list is not random: actives were taken first. Their share in the collection is about 1.1%.
SMILES,OPRM1-OPRD1 inv,OPRM1-OPRD1 ag,HTR5A inv ag,HTR5A ag
CCN(CC)c1ccc(/C=N/NC(=S)NCc2ccccc2)cc1,-13.3,2.3,8.3,13.7*
Cc1csc(SCC(=O)Nc2ccc(C)c(F)c2)n1,4.1,-1.1,26.9,-10.8
COc1ccc(NS(=O)(=O)c2ccc(N3CCOCC3)c(N)c2)cc1,-5.8,1.6,-10.2,-0.4
Cc1c(NCc2nc3ccccc3[nH]2)c(=O)n(-c2ccccc2)n1C,8.3,-1.4,-21.5,12.1*
O=C(Cn1nnc2ccccc21)OCC(=O)c1ccccc1,17.0,-2.9,5.3,1.3
O=C(c1cccc(Cl)c1)N1CCCC(C(=O)N2CCN(c3ccccc3)CC2)C1 (stereo not given),6.9,-1.0,-1.3,-2.4
O=C(c1ccccc1)c1c2c(cc3sc4ccccc4[n+]13)-c1cccc3cccc-2c13,-481.4,90.3*,-64.3,32.5*
CCN(CC(=O)Nc1cc(C)on1)CC(=O)Nc1ccccc1C(F)(F)F,3.5,-0.8,-6.2,2.2
CCOC(=O)Cc1csc(SCC(=O)N2CCN(c3ccccc3)CC2)n1,6.0,-1.1,-12.0,3.4
CC(C)CN1CCN(Cc2nc(C(C)C)cs2)CC1CCO (stereo not given),1.2,-0.2,-30.1,10.7*
COc1ccc(C(=O)OCC(=O)N(C)C2CCS(=O)(=O)C2)cc1S(=O)(=O)N(C)Cc1ccccc1 (stereo not given),18.7,-3.6,11.7,-4.3
COc1ccccc1NC(=O)OC(C)c1ccc(Cl)cc1 (stereo not given),-5.2,0.8,-49.0,17.2*
CN(Cc1ccc(Br)cc1)CC(O)COc1cccc(Br)c1 (stereo not given),-37.5,5.9,16.2,0.8
Cc1ccc2oc(=O)c3cnn(CC(=O)N4CCCc5ccccc54)c3c2c1,5.5,-1.0,1.7,14.1*
Cc1ccc(C(=O)C(C)OC(=O)Cn2[nH]c(=O)c3ccccc3c2=O)cc1C (stereo not given),16.2,-2.8,-45.3,12.4*
CCOC(=O)C1CCN(C(=O)C2COc3ccccc3O2)CC1 (stereo not given),0.6,-0.1,-0.2,0.1
C[C@@H]1CCC[C@]2(O[C@@H](CCO)C[C@@H](O)[C@@H]2O)O1,8.3,-1.5,6.8,4.0
Cc1cccc(C)c1N(CC(=O)NCc1ccc(F)cc1)C(=O)c1csnn1,-10.9,2.1,-2.3,0.8
CCCN1C(=O)C2(C(C(=O)c3ccc(C)o3)=C(O)C(=O)N2CCCOC)c2ccccc21 (stereo not given),9.3,-1.8,-14.0,2.9
CCc1ccc(NC(=O)C(=O)c2ccccc2NC(C)=O)cc1,8.7,-2.2,1.9,-0.7
O=C(CC(=O)NN=Cc1ccc2c(c1)CCC2)NN=Cc1ccc2c(c1)CCC2,2.8,-0.6,-3.9,1.0
CC(C)(C)OC(=O)N1CCC(C(=O)Nc2cccc(C(=O)NCc3ccccc3)c2)CC1,0.2,0.0,1.6,-0.5
Fc1ccccc1N=C1NN=C(c2ccccc2)CS1,13.6,-2.6,-52.1,10.7*
Cc1cc(/C=C\c2nc(O)c([N+](=O)[O-])c(=O)[nH]2)c(C)n1-c1ccccc1,-194.2,34.0*,12.8,-4.5
CC(NC(=O)CSc1nc2ccccc2n1C)c1ccccc1 (stereo not given),-5.2,0.8,-31.2,13.9*
SMILES,OPRM1-OPRD1 inv,OPRM1-OPRD1 ag,HTR5A inv ag,HTR5A ag
Cc1cc(OC(C)C(=O)NCC2CCCO2)cc(C)c1Cl (stereo not given),17.0,-3.3,-11.3,10.7*
CN(C(=O)c1cccc(NC(=O)Cc2ccc(NC(=O)C3CCN(C(=O)CCc4ccccc4)CC3)cc2)c1)C1CCC1,6.1,-1.3,-0.1,0.0
O=Cc1s/c(=N\S(=O)(=O)c2ccccc2)n(CCCCl)c1Cl,33.8*,-7.4,9.2,-3.6
CCOc1ccc2oc(C(=O)NCc3ccccc3CN3CCCC3)c(C)c2c1,-7.0,1.3,9.9,-2.7
CN(Cc1cnc2nc(N)nc(N)c2n1)c1ccc(C(=O)NC(CCC(=O)O)C(=O)O)cc1 (stereo not given),10.7,-2.4,-9.9,2.6
Cc1cc(C(=O)COC(=O)c2n[nH]c(=O)c3ccccc23)c(C)n1C(C)C,-5.6,1.4,-19.3,7.0
N/C(Cc1ccc(Cl)cc1)=N\OC(=O)c1ccc2ccccc2c1,-159.7,27.1*,-80.6,33.6*
COc1ccc(OC)c(NC(=O)/C=C/c2ccc(S(=O)(=O)N3CCOCC3)cc2)c1,8.8,-1.4,9.6,-12.5
CC(C)c1cc(C(=O)N2CCCC(N3CCN(c4ccc(F)cc4)CC3)C2)n(C)n1 (stereo not given),16.4,-3.2,-5.2,10.3*
C=CC(=O)Nc1cccc(Nc2nc(N[C@H]3CC[C@H](N(C)C)CC3)nc3c2ncn3C(C)C)c1,-195.6,35.8*,6.8,-2.7
CCOC(=O)c1sc(N(Cc2ccccc2)C(=O)COC(=O)c2ccc(O)cc2)nc1C,-73.8,14.0,-39.7,11.4*
CN(C)CCCN(C(=O)c1ccc(S(=O)(=O)N2CCOCC2)cc1)c1nc2ccc(F)cc2s1,11.1,-1.9,-26.2,7.2
COc1ccccc1N1CCN(C(=O)c2ccc(N3CCCCS3(=O)=O)cc2)CC1,5.7,-1.1,4.4,-1.1
